Assay [1] deals with Tyrosine-protein kinase SYK (Homo sapiens) (UniProt P43405). To be noted: at 10 µM.
In assay [2] the target is T1, Mitogen-activated protein kinase kinase kinase 7 (Homo sapiens) (UniProt O43318).
T1 sequence (whole entry): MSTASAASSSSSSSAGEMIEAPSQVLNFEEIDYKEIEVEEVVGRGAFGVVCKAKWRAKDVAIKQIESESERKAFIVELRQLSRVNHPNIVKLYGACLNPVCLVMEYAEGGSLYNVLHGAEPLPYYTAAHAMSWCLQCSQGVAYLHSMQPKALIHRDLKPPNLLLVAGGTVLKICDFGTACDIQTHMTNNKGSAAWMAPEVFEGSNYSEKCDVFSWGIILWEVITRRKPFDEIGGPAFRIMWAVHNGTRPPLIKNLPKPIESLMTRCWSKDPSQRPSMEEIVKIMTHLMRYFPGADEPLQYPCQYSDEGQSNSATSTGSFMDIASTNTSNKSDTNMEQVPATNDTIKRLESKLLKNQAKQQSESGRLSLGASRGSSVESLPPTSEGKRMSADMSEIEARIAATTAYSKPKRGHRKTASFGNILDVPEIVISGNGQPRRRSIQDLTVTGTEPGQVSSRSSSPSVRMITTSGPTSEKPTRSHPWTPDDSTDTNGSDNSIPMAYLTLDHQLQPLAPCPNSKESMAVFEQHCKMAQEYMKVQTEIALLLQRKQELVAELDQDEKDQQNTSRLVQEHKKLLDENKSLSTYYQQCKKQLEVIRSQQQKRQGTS
To be noted: at 1 µM.

The target of assay [3] is T1, Mitogen-activated protein kinase kinase kinase 7 (Homo sapiens). To be noted: at 10 µM.
Assay [4] concerns the target T2, Serine/threonine-protein kinase TAO1 (Homo sapiens) (UniProt Q7L7X3).
T2 sequence (whole entry): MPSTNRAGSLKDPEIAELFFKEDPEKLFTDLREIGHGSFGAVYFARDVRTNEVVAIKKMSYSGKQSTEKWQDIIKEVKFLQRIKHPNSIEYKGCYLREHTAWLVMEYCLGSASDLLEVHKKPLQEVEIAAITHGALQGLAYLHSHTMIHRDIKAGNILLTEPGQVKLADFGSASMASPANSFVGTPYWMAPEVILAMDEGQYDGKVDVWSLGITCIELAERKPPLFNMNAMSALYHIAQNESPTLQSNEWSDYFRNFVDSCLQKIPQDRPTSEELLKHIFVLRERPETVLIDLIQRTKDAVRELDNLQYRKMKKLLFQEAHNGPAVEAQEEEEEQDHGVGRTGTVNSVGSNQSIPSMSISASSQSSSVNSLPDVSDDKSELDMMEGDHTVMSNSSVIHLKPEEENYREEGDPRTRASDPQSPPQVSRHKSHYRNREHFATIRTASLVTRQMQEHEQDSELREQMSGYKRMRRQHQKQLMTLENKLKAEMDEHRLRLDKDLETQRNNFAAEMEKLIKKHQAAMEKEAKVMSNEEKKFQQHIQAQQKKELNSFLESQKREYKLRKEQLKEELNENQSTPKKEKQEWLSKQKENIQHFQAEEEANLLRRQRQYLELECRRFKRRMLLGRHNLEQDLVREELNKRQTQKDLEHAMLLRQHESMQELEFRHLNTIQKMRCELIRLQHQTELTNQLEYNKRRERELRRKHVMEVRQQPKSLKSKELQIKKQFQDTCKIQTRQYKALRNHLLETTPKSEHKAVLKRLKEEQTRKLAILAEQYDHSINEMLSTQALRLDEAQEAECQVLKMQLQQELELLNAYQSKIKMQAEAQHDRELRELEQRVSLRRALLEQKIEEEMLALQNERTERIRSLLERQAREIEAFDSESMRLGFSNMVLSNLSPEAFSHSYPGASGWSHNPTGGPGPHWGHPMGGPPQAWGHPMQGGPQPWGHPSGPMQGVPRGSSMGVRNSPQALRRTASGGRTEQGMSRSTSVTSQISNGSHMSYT
To be noted: at 10 µM.

Assay [5] deals with T3, Serine/threonine-protein kinase TAO2 (Homo sapiens) (UniProt Q9UL54).
T3 sequence (whole entry): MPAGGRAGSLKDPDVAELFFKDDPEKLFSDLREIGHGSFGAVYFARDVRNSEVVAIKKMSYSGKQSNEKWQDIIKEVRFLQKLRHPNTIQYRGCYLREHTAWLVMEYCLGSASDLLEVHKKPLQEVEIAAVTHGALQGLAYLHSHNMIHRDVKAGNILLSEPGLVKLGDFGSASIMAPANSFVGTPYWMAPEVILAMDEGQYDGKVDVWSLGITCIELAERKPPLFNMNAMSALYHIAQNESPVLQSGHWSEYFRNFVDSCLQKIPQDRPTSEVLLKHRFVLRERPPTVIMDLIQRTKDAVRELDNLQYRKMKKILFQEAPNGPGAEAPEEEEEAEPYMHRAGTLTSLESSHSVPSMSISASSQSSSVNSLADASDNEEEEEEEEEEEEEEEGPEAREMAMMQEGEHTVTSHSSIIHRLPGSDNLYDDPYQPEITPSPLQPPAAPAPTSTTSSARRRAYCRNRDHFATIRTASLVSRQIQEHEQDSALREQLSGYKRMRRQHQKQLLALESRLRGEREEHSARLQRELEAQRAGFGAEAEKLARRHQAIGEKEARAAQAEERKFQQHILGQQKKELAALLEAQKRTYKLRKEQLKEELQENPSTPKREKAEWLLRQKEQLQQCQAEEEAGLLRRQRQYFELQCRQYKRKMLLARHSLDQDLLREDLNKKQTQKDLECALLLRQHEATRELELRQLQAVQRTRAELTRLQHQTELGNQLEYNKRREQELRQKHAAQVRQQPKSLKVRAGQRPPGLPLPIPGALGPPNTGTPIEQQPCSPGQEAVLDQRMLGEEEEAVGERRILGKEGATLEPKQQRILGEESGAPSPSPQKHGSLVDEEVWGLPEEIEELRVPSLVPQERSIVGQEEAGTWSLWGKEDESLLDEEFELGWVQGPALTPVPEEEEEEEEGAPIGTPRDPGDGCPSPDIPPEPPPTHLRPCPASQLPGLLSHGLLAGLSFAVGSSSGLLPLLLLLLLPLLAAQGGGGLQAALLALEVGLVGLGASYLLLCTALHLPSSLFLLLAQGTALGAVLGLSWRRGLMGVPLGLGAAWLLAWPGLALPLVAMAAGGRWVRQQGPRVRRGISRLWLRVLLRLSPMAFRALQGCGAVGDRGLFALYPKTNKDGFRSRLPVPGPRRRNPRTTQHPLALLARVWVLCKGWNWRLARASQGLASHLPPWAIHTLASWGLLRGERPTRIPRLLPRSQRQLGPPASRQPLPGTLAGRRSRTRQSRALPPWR
To be noted: at 1 µM.

The target in assay [6] is T3, Serine/threonine-protein kinase TAO2 (Homo sapiens). To be noted: at 10 µM.
Assay [7] deals with T4, Serine/threonine-protein kinase TAO3 (Homo sapiens) (UniProt Q9H2K8).
T4 sequence (whole entry): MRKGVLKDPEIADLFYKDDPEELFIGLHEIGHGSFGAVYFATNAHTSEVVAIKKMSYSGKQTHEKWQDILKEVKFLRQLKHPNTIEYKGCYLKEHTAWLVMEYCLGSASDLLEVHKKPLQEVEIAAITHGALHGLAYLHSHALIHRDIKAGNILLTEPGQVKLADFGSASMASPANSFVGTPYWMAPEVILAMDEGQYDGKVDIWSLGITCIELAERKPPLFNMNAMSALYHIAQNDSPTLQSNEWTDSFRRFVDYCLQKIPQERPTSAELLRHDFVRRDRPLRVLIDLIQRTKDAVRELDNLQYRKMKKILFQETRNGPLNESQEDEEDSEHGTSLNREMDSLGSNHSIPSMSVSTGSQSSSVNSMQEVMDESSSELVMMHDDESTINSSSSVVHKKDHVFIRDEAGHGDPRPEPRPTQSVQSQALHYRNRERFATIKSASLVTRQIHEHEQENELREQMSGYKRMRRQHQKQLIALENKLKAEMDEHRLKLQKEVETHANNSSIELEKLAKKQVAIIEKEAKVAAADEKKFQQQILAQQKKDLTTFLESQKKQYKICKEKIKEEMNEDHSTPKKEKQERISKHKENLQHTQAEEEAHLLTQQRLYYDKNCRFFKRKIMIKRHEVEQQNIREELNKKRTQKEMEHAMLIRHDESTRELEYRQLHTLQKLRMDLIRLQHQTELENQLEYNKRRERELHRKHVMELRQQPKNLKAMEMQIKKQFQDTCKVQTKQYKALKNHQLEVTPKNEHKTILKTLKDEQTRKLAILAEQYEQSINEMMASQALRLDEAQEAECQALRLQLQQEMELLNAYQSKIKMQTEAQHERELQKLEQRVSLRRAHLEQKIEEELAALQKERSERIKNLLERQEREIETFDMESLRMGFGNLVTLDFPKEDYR
To be noted: at 1 µM.

Assay [8] deals with T4, Serine/threonine-protein kinase TAO3 (Homo sapiens). To be noted: at 10 µM.
Assay [9] has as its target T5, Serine/threonine-protein kinase TBK1 (Homo sapiens) (UniProt Q9UHD2).
T5 sequence (whole entry): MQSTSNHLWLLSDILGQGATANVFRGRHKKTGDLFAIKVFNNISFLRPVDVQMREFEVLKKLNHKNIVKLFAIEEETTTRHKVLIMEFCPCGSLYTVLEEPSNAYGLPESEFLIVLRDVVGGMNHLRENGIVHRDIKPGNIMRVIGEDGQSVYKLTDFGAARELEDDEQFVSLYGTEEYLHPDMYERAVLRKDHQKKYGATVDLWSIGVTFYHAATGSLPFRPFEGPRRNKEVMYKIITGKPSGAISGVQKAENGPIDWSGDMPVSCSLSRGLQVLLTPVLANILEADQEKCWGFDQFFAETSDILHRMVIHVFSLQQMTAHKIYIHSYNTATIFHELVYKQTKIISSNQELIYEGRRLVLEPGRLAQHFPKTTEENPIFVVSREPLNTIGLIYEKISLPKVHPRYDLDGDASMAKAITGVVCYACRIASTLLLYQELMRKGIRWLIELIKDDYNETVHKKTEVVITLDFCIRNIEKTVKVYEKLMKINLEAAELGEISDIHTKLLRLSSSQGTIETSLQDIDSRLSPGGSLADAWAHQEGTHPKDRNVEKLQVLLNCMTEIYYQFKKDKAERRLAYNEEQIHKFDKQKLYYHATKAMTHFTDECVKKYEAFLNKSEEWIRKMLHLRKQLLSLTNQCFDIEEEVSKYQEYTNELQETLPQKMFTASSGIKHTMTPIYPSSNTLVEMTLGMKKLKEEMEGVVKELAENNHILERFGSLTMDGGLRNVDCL
Particulars: at 1 µM.

As for `Cn1cnc2cc3c(Nc4cccc(Br)c4)ncnc3cc21`, the residual activity in assay [1] amounted to 86%; in [2], 98%; in assay [3], 106%; in assay [4] it was 73%; in [5] it was 98%; in assay [6] it was 98%. The residual activity worked out at 94% in [7], 93% in assay [8] and 83% in assay [9].

The values above are taken from ChEMBL document CHEMBL2218924, “A broad activity screen in support of a chemogenomic map for kinase signalling research and drug discovery” (Biochem J, 2013).
